Test results published in PubChem BioAssay (NCATS).
Where “and” joins values, the source holds several entries; their conditions need not be identical. Equal entries are not always repeated. Records with an inconclusive call do not appear. Calls of active or inactive are those of the source. Unless noted, calls follow the shape of the dose curve; as a rule, active = well fitted curve in the direction sought with a large enough effect; inconclusive = small, poorly fitted or top-dose-only effect, or another doubt; inactive = no such curve, though single readings can be large; an effect the other way counts as inactive or inconclusive.

Key:
[1] = biological target: Cellular tumor antigen p53 (Homo sapiens) (UniProt P04637); assay: Primary qHTS for small molecule compounds that upregulate eGFP-tagged delta133p53alpha (in N-terminal) cells. (AID 2060322); conditions: NCI-H358 eGFP-delta133p53alpha fluorescence, 24 h; activation: active compounds read high;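 also: series mostly up to about 56 µM; 0% = DMSO vehicle and 100% = reference activator; nearly all actives have a fitted effect of over 75% in size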
Procedure, shortened: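 NCI-H358 cells pre-induced 24 h with 10 ng/ml doxycycline to express N-terminal eGFP-delta133p53alpha, then dosed 24 h at 37C without doxycycline; fixed, Hoechst-stained, GFP intensity by laser scanning cytometry, normalized to DMSO (0%) and 57.5 uM 5-azacytidine (100%).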

[2] = biological target: Cellular tumor antigen p53 (Homo sapiens) (UniProt P04637); assay: Primary qHTS for small molecule compounds that upregulate eGFP-tagged delta133p53alpha (in C-terminal) cells. (AID 2060324);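 also: 0% = DMSO wells and 100% = 57.5 µM 5-azacytidine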
Procedure, shortened: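 NCI-H358 cells pre-induced 24 h with 100 ng/ml doxycycline to express delta133p53alpha-eGFP, then dosed in doxycycline-free medium for 24 h at 37C. Fixed, Hoechst-stained; GFP intensity by laser scanning cytometry, normalized to DMSO wells.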

[3] = biological target: Aldehyde dehydrogenase, mitochondrial (Homo sapiens) (UniProt P05091); assay: qHTS for Inhibitors of the Aldehyde Dehydrogenase Family (ALDH2) Validation screens (AID 2061302; active = well fitted inhibition curve with a large enough effect; title and protocol of this record describe different tests;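 also: plate controls were DMSO vehicle for no effect and maximal DPI positive control response for full effect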)
[4] = biological target: Retinaldehyde dehydrogenase 3 (Homo sapiens) (UniProt P47895); assay: qHTS for Inhibitors of the Aldehyde Dehydrogenase Family (ALDH1A3) Validation screen (AID 2061312); also: % is scaled to controls: 0 for no effect and ±100 for the full control effect; nearly all actives have a fitted effect of over 45% in size

Sequence of Cellular tumor antigen p53 (Homo sapiens) (P04637 whole entry, looked up): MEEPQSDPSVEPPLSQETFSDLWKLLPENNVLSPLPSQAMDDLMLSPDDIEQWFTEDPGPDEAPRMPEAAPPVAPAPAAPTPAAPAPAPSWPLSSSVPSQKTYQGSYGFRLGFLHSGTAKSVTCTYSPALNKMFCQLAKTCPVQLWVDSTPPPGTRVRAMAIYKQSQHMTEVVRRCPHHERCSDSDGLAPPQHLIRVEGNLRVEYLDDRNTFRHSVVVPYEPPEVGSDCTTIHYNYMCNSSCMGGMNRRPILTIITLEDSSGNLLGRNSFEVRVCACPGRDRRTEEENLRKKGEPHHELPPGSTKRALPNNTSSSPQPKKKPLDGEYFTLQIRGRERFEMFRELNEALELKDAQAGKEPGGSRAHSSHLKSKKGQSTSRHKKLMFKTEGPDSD

O=c1[nH]c2cc(Cl)ccc2c(O)c1-c1ccc(Oc2ccccc2)cc1
inactive: activation [1] 23.6% | Potency [2] | Potency [3] | Potency [4]

CC1(C)CCC=[N+]1[O-]
inactive: activation [1] 8.43% | Potency [2] | Potency [3] | Potency [4]

CC1CCN=C(N)S1 (stereo not given)
inactive: activation [1] -24.3% | Potency [2] | Potency [3] | Potency [4]

CCc1cccc(N(C)C(N)=Nc2cccc3ccccc23)c1
inactive: activation [1] 19.2% | Potency [2] | Potency [3] | Potency [4]

CN1CC(O)C(O)C(O)C1CO (stereo not given)
inactive: activation [1] 9.95% | Potency [2] | Potency [3] | Potency [4]

C[C@]12C[C@H](O)[C@H]3[C@@H](CCC4=CC(=O)CC[C@@]43C)[C@@H]1CC[C@@H]2C(=O)CO
inactive: activation [1] -5.02% and -5.37% | Potency [2] | Potency [3] | Potency [4]

Clc1ccc(N2CCN(Cc3cc4ccccn4n3)CC2)cc1
inactive: activation [1] -21.6% | Potency [2] | Potency [3] | Potency [4]

C#CC(N)CCC(=O)O (stereo not given)
inactive: activation [1] -41.5% | Potency [2] | Potency [3] | Potency [4]

CCCCCN(CCCCC)C(=O)C(CCC(=O)O)NC(=O)c1ccc(Cl)c(Cl)c1 (stereo not given)
inactive: activation [1] 13% and -3% | Potency [2] | Potency [3] | Potency [4]

CC[N+](CC)(CC)CC(=O)Nc1c(C)cccc1C
inactive: activation [1] -4.9% | Potency [2] | Potency [3] | Potency [4]
